Test results from PubChem BioAssay (EPA / NIEHS).
Active and inactive are the calls of the source. The calls were made as follows: active = hit-call score of the fitted dose curve at least 0.9, where 1 is the maximum; inactive = score below 0.9.

Tests used:
[1] = ATG_GLI_CIS: Attagene CIS-FACTORIAL HepG2 Assay for human Zinc Finger Protein GLI1 (AID 2282945); conditions: HepG2, Attagene cis-factorial reporter mRNA, GLI element; actives raise or lower the signal
Method in brief: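 Bidirectional curve fits relative to DMSO, using reporter mRNA levels from RT-PCR plus capillary electrophoresis. Cells were HepG2 transiently carrying cis-regulated reporter constructs, harvested 24 h after dosing.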

[2] = target: Bile acid receptor (Homo sapiens) (UniProt Q96RI1); assay: ATG_IR1_CIS: Attagene CIS-FACTORIAL HepG2 Assay for human Nuclear Receptor Subfamily 1 Group H Member 4 (NR1H4), IR1 submotif (AID 2282946); conditions: IR1 reporter transcription, actives raise or lower the signal
Method in brief: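 HepG2 cells transiently transfected with multiplexed cis-element reporter units read endogenous transcription factor activity. After 24 h compound exposure, reporter mRNA was quantified by RT-PCR, fluorescent labelling, HpaI digestion and capillary electrophoresis; bidirectional fitting versus DMSO baseline.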

[3] = ATG_GRE_CIS: Attagene CIS-FACTORIAL HepG2 Assay for human Glucocorticoid Response Elements (GRE) (AID 2282947); conditions: HepG2 GRE cis-reporter, Attagene multiplex mRNA; actives raise or lower the signal
Method in brief: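 Reporter transcripts read by RT-PCR with capillary electrophoresis fluorescence after a 24 h chemical exposure of HepG2 cells transiently transfected with multiple cis-element reporter units. Gain or loss fitted against DMSO.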

[4] = ATG_ISRE_CIS: Attagene CIS-FACTORIAL HepG2 Assay for human Interferon Regulatory Factor 1 (IRF1) binding to an Interferon-Stimulated Response Element (ISRE) (AID 2282948); conditions: HepG2 ISRE cis-reporter (Attagene), mRNA transcription readout; actives raise or lower the signal
Method in brief: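 Signal reflects induction or loss of ISRE-linked reporter mRNA in transiently transfected HepG2 cells after a 24 h treatment, detected by fluorescent RT-PCR fragments on capillary electrophoresis and normalised to DMSO.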

[5] = ATG_M_32_CIS: Attagene CIS-FACTORIAL HepG2 Assay for M32 Transcription Factor (Internal Marker) (AID 2282949); conditions: HepG2 Attagene cis-factorial M32 reporter, mRNA; actives raise or lower the signal;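 also: background control marker of the multiplexed CIS panel rather than a real target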
Method in brief: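 HepG2 human liver cells transiently transfected with cis-promoter-driven multiple reporter transcription units, dosed 24 h. Reporter mRNA quantified by RT-PCR, FAM-labelled primer extension, HpaI digest and capillary electrophoresis; bidirectional fit versus DMSO baseline.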

[6] = ATG_M_06_CIS: Attagene CIS-FACTORIAL HepG2 Assay for M06 Transcription Factor (Internal Marker) (AID 2282950); conditions: HepG2 Attagene CIS-FACTORIAL M06 internal marker reporter; actives raise or lower the signal
Method in brief: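 Internal background marker within multiplexed cis-reporter HepG2 system. Cells transiently transfected, dosed 24 h; reporter mRNA measured by RT-PCR, HpaI digestion and capillary electrophoresis. Bidirectional fit relative to DMSO.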

[7] = target: Hypoxia-inducible factor 1-alpha (Homo sapiens) (UniProt Q16665); assay: ATG_HIF1a_CIS: Attagene CIS-FACTORIAL HepG2 Assay for human Hypoxia Inducible Factor 1 (HIF1A) (AID 2282951); conditions: HepG2 Attagene cis-factorial HIF1a reporter transcription; actives raise or lower the signal
Method in brief: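 Fluorescence intensity of capillary-separated, 6-FAM-labelled reporter amplicons gives mRNA induction in HepG2 cells carrying transfected cis-promoter reporter units; cells exposed 24 h, responses fitted up or down from DMSO.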

[8] = target: Hepatocyte nuclear factor 6 (Homo sapiens) (UniProt Q9UBC0); assay: ATG_HNF6_CIS: Attagene CIS-FACTORIAL HepG2 Assay for human Hepatocyte Nuclear Factor 6 (HNF6) (AID 2282952); conditions: HepG2 Attagene cis-factorial HNF6 reporter transcription; actives raise or lower the signal
Method in brief: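 Twenty-four-hour chemical treatment of reporter-transfected HepG2 cells precedes RNA isolation, DNase-treated reverse transcription and PCR of reporter sequences. Labelled fragments are sized by capillary electrophoresis and fitted bidirectionally versus DMSO.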

[9] = ATG_MRE_CIS: Attagene CIS-FACTORIAL HepG2 Assay for human Metal Responsive Element (MRE) (AID 2282954); conditions: HepG2 MRE cis-reporter transcription, Attagene multiplex; actives raise or lower the signal
Method in brief: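 Endogenous MRE-dependent transcription read as reporter mRNA in transiently transfected human HepG2 cells at 24 h. RNA reverse-transcribed, PCR-amplified, labelled and resolved by capillary electrophoresis; gain or loss relative to DMSO.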

[10] = target: Paired box protein Pax-6 (Homo sapiens) (UniProt P26367); assay: ATG_Pax6_CIS: Attagene CIS-FACTORIAL HepG2 Assay for human Paired Box 6 (PAX6) (AID 2282956); conditions: HepG2 CIS-FACTORIAL PAX6 reporter transcription, RNA readout; actives raise or lower the signal
Method in brief: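 Values derive from bidirectional curve fitting of reporter mRNA signal relative to DMSO. HepG2 cells bearing transfected cis-regulated MRTUs were exposed for 24 h; transcripts were read by RT-PCR and capillary electrophoresis.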

[11] = ATG_PXRE_CIS: Attagene CIS-FACTORIAL HepG2 Assay for human Pregnane X Receptor Element (PXRE) (AID 2282957); conditions: HepG2 Attagene CIS-FACTORIAL PXRE reporter, mRNA; actives raise or lower the signal
Method in brief: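 Bidirectional activity, baselined to DMSO, derived from reporter mRNA fluorescence (RT-PCR plus capillary electrophoresis) in HepG2 cells bearing cis-promoter reporter units, 24 h exposure.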

[12] = ATG_PPRE_CIS: Attagene CIS-FACTORIAL HepG2 Assay for human Peroxisome Proliferator-activated Response Element (PPRE) (AID 2282958); conditions: HepG2 PPRE cis-element reporter, Attagene transcription factor profiling; actives raise or lower the signal
Method in brief: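 In this cell-based multiplex, a PPRE cis element drives a reporter sequence in transiently transfected HepG2 cells. Following 24 h treatment, labeled cDNA amplicons are sized and quantified by capillary electrophoresis, with DMSO defining baseline.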

[13] = ATG_RORE_CIS: Attagene CIS-FACTORIAL HepG2 Assay for human RAR-related Orphan Receptor Element (RORE) (AID 2282959); conditions: HepG2 Attagene cis-factorial RORE reporter, mRNA; actives raise or lower the signal
Method in brief: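 Endogenous factor activity at a cis response element is read as reporter transcript levels in HepG2 cells, 24 h post-dose. Transcripts are quantified by RT-PCR with capillary electrophoresis, and data fitted in both directions against DMSO.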

[14] = ATG_Sox_CIS: Attagene CIS-FACTORIAL HepG2 Assay for human SRY-box transcription factor (SOX) (AID 2282960); conditions: HepG2 Attagene cis-factorial SOX reporter, mRNA; actives raise or lower the signal
Method in brief: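 Measures mRNA induction of a SOX1-associated reporter in HepG2 after 24 h dosing. Fluorescently labelled RT-PCR fragments are separated by capillary electrophoresis, and gain or loss relative to DMSO control is fitted.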

[15] = target: Transcription factor Sp1 (Homo sapiens) (UniProt P08047); assay: ATG_Sp1_CIS: Attagene CIS-FACTORIAL HepG2 Assay for human Specificity Protein 1 (Sp1) (AID 2282961); conditions: HepG2 Sp1 cis-reporter transcription, actives raise or lower the signal
Method in brief: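 Cells: HepG2, transiently transfected with cis-regulated multiplexed reporters. Exposure: 24 h. Detection: reporter transcripts amplified, fluorescently labeled, restriction-digested and sized by capillary electrophoresis. Analysis: bidirectional fit relative to DMSO.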

[16] = ATG_SREBP_CIS: Attagene CIS-FACTORIAL HepG2 Assay for human Sterol Regulatory Element Binding (SREBP) (AID 2282962); conditions: HepG2 Attagene cis-factorial SREBP reporter, mRNA; actives raise or lower the signal
Method in brief: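 Values derive from bidirectional curve fitting with DMSO as baseline. The underlying measurement is reporter mRNA from cis-element-regulated units in transiently transfected HepG2, quantified by RT-PCR and capillary electrophoresis after 24 h exposure.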

[17] = target: Signal transducer and activator of transcription 3 (Homo sapiens) (UniProt P40763); assay: ATG_STAT3_CIS: Attagene CIS-FACTORIAL HepG2 Assay for human Signal Transducer and Activator of Transcription 3 (STAT3) (AID 2282963); conditions: HepG2, Attagene cis-factorial STAT3 reporter transcription; actives raise or lower the signal
Method in brief: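 Readout is reporter transcript quantified by RT-PCR and capillary electrophoresis, with 6-FAM primer extension and HpaI digestion. Total RNA is taken 24 h after dosing transiently transfected HepG2 carrying cis-regulated reporter units. Bidirectional fit against DMSO.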

[18] = ATG_TA_CIS: Attagene CIS-FACTORIAL HepG2 Assay for human TA Basal Promoter (AID 2282964); conditions: HepG2 Attagene CIS-factorial TA basal promoter reporter; actives raise or lower the signal
Method in brief: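 HepG2 cells transiently transfected with multiple reporter units under cis promoter elements, reporting endogenous transcription factor activity; this endpoint tracks the TA basal promoter as background control. Reporter mRNA after 24 h dosing measured by RT-PCR/capillary electrophoresis; bidirectional fits versus DMSO.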

[19] = target: Heat shock factor protein 1 (Homo sapiens) (UniProt Q00613); assay: ATG_HSE_CIS: Attagene CIS-FACTORIAL HepG2 Assay for human Heat Shock Transcription Factor 1 (HSE) (AID 2282953); conditions: HepG2 HSE cis-reporter, Attagene RNA transcription; actives raise or lower the signal
Method in brief: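 HepG2 cells transfected with cis-promoter reporter units sensing endogenous transcription factor activity; reporter mRNA quantified 24 h post-dose by RT-PCR and capillary electrophoresis of 6-FAM-labelled products. Bidirectional fitting against DMSO.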

[20] = ATG_PBREM_CIS: Attagene CIS-FACTORIAL HepG2 Assay for human Phenobarbital-responsive Enhancer Module (PBREM) (AID 2282955); conditions: HepG2 PBREM cis-reporter, Attagene multiplexed transcription; actives raise or lower the signal
Method in brief: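 Cells were transfected with cis-element reporter units and treated for 24 h, after which RNA was extracted and reporter transcripts measured by RT-PCR and capillary electrophoresis.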

Hypoxia-inducible factor 1-alpha (Homo sapiens), sequence (Q16665 whole entry, looked up): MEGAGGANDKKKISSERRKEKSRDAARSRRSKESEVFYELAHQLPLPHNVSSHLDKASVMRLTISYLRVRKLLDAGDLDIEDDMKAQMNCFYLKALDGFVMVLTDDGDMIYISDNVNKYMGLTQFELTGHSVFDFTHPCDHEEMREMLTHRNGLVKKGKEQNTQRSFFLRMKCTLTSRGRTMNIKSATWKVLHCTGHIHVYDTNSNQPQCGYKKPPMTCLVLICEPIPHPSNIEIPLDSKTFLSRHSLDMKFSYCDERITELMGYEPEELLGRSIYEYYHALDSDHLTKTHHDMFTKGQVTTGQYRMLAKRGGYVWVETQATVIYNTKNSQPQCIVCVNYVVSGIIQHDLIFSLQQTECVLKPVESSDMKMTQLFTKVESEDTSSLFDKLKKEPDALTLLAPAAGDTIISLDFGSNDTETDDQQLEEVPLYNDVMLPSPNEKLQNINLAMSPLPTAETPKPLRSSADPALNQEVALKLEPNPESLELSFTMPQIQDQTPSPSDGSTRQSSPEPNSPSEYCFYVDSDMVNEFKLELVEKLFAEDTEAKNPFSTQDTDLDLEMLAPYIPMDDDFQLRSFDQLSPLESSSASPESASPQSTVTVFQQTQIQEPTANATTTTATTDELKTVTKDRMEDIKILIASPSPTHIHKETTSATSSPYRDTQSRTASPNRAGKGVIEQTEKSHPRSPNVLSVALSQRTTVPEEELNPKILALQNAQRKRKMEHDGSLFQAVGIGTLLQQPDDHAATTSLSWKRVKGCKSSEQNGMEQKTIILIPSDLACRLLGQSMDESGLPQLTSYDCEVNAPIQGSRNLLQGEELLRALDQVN
Transcription factor Sp1 (Homo sapiens), sequence (P08047 whole entry, looked up): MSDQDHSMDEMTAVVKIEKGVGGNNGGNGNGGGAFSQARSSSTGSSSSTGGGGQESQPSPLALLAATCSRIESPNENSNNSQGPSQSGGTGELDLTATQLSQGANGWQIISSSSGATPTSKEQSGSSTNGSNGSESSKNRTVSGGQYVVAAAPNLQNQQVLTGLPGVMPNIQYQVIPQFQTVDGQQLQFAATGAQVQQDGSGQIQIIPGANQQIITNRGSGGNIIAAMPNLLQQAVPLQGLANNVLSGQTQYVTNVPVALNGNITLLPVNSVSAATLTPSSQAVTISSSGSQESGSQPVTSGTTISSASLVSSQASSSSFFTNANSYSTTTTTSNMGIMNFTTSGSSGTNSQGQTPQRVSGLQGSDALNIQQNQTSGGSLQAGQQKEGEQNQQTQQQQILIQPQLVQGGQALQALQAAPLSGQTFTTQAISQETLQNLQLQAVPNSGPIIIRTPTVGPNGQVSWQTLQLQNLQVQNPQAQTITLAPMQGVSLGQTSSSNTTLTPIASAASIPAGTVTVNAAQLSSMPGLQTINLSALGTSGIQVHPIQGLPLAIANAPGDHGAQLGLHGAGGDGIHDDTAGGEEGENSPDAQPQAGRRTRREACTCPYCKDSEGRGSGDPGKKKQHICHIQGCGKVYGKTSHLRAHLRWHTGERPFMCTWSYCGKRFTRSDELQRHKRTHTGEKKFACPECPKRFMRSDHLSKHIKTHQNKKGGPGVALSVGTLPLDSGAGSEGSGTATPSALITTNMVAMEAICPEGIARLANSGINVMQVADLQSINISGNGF
Bile acid receptor (Homo sapiens), sequence (Q96RI1 whole entry, looked up): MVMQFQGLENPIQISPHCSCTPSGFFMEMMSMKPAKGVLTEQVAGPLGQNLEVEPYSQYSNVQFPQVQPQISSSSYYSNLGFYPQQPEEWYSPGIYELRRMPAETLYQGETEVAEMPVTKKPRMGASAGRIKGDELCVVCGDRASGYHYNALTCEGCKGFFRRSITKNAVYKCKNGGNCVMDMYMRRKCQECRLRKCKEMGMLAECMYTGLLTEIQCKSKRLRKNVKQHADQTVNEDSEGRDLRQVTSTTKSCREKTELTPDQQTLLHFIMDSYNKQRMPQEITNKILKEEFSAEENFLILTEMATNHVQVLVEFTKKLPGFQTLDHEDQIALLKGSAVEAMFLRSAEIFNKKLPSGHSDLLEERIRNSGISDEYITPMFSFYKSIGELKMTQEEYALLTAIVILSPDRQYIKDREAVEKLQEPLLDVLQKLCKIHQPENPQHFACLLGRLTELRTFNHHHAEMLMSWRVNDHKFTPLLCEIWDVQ
Signal transducer and activator of transcription 3 (Homo sapiens), sequence (P40763 whole entry, looked up): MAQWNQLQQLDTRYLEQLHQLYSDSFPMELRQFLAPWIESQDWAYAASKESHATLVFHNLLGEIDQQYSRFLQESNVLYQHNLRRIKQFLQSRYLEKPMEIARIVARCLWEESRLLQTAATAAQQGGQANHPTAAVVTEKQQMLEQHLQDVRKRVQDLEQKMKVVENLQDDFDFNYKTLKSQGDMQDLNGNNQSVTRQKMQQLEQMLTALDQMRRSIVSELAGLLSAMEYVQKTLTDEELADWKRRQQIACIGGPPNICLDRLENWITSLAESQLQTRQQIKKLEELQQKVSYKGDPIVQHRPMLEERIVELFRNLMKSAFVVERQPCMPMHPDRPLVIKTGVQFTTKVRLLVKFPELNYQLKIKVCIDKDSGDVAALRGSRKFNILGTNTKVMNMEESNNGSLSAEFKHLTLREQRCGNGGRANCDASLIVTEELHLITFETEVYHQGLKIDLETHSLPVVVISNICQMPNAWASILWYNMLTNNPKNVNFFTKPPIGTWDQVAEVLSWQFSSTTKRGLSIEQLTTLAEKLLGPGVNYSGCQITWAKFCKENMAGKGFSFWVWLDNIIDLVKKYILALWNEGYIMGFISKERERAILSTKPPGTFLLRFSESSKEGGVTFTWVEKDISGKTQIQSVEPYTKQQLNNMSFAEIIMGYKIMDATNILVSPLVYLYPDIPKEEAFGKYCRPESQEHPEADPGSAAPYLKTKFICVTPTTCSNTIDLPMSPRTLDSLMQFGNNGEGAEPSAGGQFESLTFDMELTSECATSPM
Heat shock factor protein 1 (Homo sapiens), sequence (Q00613 whole entry, looked up): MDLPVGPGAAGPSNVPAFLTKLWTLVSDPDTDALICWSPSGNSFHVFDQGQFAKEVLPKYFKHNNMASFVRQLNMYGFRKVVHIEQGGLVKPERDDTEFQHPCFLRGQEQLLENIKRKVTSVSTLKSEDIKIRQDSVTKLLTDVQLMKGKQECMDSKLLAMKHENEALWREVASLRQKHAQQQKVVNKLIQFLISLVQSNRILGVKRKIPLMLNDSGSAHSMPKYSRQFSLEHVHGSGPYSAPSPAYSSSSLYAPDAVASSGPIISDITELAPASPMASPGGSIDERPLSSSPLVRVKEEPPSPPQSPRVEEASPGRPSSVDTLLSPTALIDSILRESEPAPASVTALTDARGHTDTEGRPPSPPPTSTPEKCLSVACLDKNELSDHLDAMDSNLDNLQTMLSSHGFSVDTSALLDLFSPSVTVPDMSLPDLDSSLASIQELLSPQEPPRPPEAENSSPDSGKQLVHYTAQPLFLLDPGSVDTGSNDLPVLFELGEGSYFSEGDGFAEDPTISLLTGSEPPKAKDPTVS
Paired box protein Pax-6 (Homo sapiens), sequence (P26367 whole entry, looked up): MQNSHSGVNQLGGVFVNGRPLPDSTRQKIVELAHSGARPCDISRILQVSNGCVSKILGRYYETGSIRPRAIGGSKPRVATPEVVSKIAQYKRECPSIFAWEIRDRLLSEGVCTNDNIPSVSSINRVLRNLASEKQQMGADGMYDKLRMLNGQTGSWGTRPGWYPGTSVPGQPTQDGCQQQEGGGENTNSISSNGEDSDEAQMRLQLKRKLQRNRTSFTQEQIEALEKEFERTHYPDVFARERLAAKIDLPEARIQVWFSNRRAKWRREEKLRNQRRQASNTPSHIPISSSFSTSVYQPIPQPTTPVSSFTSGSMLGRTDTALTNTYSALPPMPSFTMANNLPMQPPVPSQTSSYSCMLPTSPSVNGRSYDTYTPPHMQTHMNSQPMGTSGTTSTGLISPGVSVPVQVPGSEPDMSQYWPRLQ
Hepatocyte nuclear factor 6 (Homo sapiens), sequence (Q9UBC0 whole entry, looked up, the tested form may be a part): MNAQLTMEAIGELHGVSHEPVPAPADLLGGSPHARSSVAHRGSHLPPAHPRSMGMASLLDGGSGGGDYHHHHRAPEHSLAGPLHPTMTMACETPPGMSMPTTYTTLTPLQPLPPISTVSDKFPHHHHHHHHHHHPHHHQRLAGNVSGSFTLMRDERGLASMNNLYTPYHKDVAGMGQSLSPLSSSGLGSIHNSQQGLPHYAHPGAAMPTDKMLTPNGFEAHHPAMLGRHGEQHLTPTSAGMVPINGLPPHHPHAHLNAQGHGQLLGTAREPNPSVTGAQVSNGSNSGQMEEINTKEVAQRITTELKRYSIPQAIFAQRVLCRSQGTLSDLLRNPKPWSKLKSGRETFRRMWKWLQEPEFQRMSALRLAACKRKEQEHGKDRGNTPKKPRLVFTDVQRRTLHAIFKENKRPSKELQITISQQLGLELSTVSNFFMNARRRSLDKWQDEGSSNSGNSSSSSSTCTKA

CCC(Cc1c(I)cc(I)c(N)c1I)C(=O)O (configuration not stated)
outcome [1]: inactive | outcome [2]: inactive | outcome [3]: inactive | AC50 [4]: 88.5 µM (active) | outcome [5]: inactive | outcome [6]: inactive | outcome [7]: inactive | outcome [8]: inactive | outcome [9]: inactive | outcome [10]: inactive | AC50 [11]: 151 µM (active) | AC50 [12]: 39.7 µM (active) | outcome [13]: inactive | AC50 [14]: 137 µM (active) | AC50 [15]: 88.5 µM (active) | AC50 [16]: 24.1 µM (active) | outcome [17]: inactive | outcome [18]: inactive

C[Si](Cl)(Cl)CCC(F)(F)C(F)(F)C(F)(F)C(F)(F)C(F)(F)C(F)(F)F
outcome [1]: inactive | outcome [2]: inactive | outcome [3]: inactive | outcome [4]: inactive | outcome [5]: inactive | outcome [6]: inactive | outcome [8]: inactive | outcome [19]: inactive | outcome [9]: inactive | outcome [10]: inactive | outcome [12]: inactive | outcome [13]: inactive | outcome [14]: inactive | outcome [16]: inactive | outcome [17]: inactive | outcome [18]: inactive

CC(C)CC=C(C=O)c1ccccc1
outcome [1]: inactive | outcome [2]: inactive | outcome [3]: inactive | outcome [4]: inactive | outcome [5]: inactive | outcome [6]: inactive | outcome [8]: inactive | outcome [19]: inactive | outcome [9]: inactive | outcome [20]: inactive | outcome [10]: inactive | AC50 [11]: 0.956 µM (active) | outcome [12]: inactive | outcome [13]: inactive | outcome [14]: inactive | outcome [16]: inactive | outcome [17]: inactive | outcome [18]: inactive

CC(C)(C)C(=O)C1C(=O)c2ccccc2C1=O
outcome [1]: inactive | outcome [2]: inactive | outcome [3]: inactive | outcome [4]: inactive | outcome [5]: inactive | outcome [6]: inactive | AC50 [7]: 158 µM (active) | outcome [8]: inactive | outcome [9]: inactive | AC50 [20]: 27.8 µM (active) | outcome [10]: inactive | AC50 [11]: 13.9 µM (active) | AC50 [12]: 59.7 µM (active) | outcome [13]: inactive | outcome [14]: inactive | outcome [15]: inactive | outcome [16]: inactive | outcome [17]: inactive | outcome [18]: inactive

O=C(Cl)c1ccc(Cl)cc1Cl
outcome [1]: inactive | outcome [2]: inactive | outcome [3]: inactive | outcome [4]: inactive | outcome [5]: inactive | outcome [6]: inactive | outcome [8]: inactive | AC50 [19]: 163 µM (active) | outcome [9]: inactive | outcome [20]: inactive | outcome [10]: inactive | AC50 [11]: 27.3 µM (active) | outcome [12]: inactive | outcome [13]: inactive | outcome [14]: inactive | outcome [15]: inactive | outcome [16]: inactive | outcome [17]: inactive | outcome [18]: inactive

CCc1ccc(C)nc1
outcome [1]: inactive | outcome [2]: inactive | outcome [3]: inactive | outcome [4]: inactive | outcome [5]: inactive | outcome [6]: inactive | outcome [8]: inactive | outcome [19]: inactive | outcome [9]: inactive | outcome [20]: inactive | outcome [10]: inactive | outcome [11]: inactive | outcome [12]: inactive | outcome [13]: inactive | outcome [14]: inactive | outcome [15]: inactive | outcome [16]: inactive | outcome [17]: inactive | outcome [18]: inactive

C=C(C)CCCC
outcome [1]: inactive | outcome [2]: inactive | outcome [3]: inactive | outcome [4]: inactive | outcome [5]: inactive | outcome [6]: inactive | outcome [7]: inactive | outcome [8]: inactive | outcome [9]: inactive | outcome [20]: inactive | outcome [10]: inactive | outcome [11]: inactive | outcome [12]: inactive | outcome [13]: inactive | outcome [14]: inactive | outcome [15]: inactive | outcome [17]: inactive | outcome [18]: inactive
